From PubChem
Six1-Eya2 blk – qHTS Assay for Inhibitors of the Six1/Eya2 Interaction; 0.56% of 360,000 active; activity change, % (test concentration not listed); AlphaScreen GST-Six1/His-Eya2 binding, biochemical; stronger effect = lower value; Homeobox protein SIX1 (Homo sapiens) + Protein phosphatase EYA2 (Homo sapiens), …; in the data active = activity change below about -65%; inconclusive = mostly about -30% to -63%
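Compounds are tested against tagged Six1 and Eya2 proteins bridged by glutathione donor and nickel acceptor beads; after a one-hour incubation at 37 °C without light, AlphaScreen emission is recorded.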
TDP1 cell CPT – qHTS for Inhibitors of human tyrosyl-DNA phosphodiesterase 1 (TDP1): qHTS in cells in presence of CPT; chicken DT40 Tdp1-/-;hTDP1 cells + 20 nM CPT, ATP luminescence, 48 h; Potency, µM (top dose mostly 46.2 µM), for inactives: at the highest dose activity change, negative = growth inhibition, most hits filed as inhibitors; 12% of 420,000 active; AID 686979, 2013; also: potency is read from the fitted curve at half-maximal effect; nearly all actives have a fitted effect of over 55% in size
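Chicken DT40 Tdp1-/- cells complemented with human TDP1, 400 cells/well, exposed to compounds plus 20 nM camptothecin for at least 48 h at 37 C; viability read as ATP content by CellTiter-Glo luminescence.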
CtBP-E1A blk – qHTS Assay for Inhibitors of the CtBP/E1A Interaction; CtBP / adenovirus E1A interaction (AlphaScreen); AlphaScreen GST-E1A/His-CtBP binding, 1536-well; stronger effect = lower value; activity change, % (no concentration beside the values); 0.49% of 340,000 active; AID 651724, 2012; in the data active = activity change below about -65%; inconclusive = mostly about -30% to -63%
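GST-E1A and His-tagged CtBP (125 nM each as 5X stock) were preincubated with pin-transferred compound for 2 h at 37 °C in the dark, then glutathione donor and nickel acceptor beads were added for 1 h before AlphaScreen reading.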
TDP1 cell noCPT – qHTS for Inhibitors of human tyrosyl-DNA phosphodiesterase 1 (TDP1): qHTS in cells in absence of CPT; AID 686978, 2013; Potency, µM (highest dose often 46.2 µM), for inactives: at the top dose activity change, negative = growth inhibition, usual class: inhibitors; 15% of 420,000 active; DT40 Tdp1-/- hTDP1 cells, no CPT, ATP luminescence, 48 h; also: potency is read from the fitted curve at half-maximal effect; nearly all actives have a fitted effect of over 55% in size
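A cellular qHTS used chicken DT40 cells lacking endogenous Tdp1 but carrying stably transfected human TDP1. Compounds were applied without camptothecin, and cell growth kinetics were judged by ATP-dependent luminescence after ≥48 hr.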
TDP1 inh – qHTS Assay for Inhibitors of Tyrosyl-DNA Phosphodiesterase (TDP1). Tyrosyl-DNA phosphodiesterase 1 (Homo sapiens), Q9NUW8. 0.28% of 350,000 active. recombinant TDP1, AlphaScreen DNA substrate cleavage. Potency, µM (highest dose often 130 µM), inactives show top-dose activity change, negative = inhibition, most hits filed as inhibitors. AID 485290, 2010; also: potency is read from the fitted curve at half-maximal effect; nearly all actives have a fitted effect of over 40% in size
Target sequence (Q9NUW8 whole entry, looked up): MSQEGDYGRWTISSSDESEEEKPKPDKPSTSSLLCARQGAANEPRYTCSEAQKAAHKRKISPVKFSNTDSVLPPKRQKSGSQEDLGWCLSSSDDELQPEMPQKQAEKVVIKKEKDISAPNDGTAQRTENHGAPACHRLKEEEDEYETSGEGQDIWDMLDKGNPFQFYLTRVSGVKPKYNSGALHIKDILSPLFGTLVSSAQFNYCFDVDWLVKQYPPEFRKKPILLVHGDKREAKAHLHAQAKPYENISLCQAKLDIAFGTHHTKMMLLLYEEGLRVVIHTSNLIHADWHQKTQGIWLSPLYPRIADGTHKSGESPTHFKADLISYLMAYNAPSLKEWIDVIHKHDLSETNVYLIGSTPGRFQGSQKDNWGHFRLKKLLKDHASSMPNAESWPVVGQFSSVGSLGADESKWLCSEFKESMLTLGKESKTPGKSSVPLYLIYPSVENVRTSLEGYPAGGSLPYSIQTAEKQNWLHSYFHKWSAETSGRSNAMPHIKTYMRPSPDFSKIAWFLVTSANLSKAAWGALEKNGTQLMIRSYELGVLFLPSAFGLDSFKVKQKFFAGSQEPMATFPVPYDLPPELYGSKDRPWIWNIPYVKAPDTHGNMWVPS
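Tdp1 1 nM final; 15 min RT w/ cpd; substrate 15 nM, 5 min; beads 10 ug/ml, 10 min; AlphaScreen read. Neg ctrl: no enzyme.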
IL-1B inflam inh – qHTS for Inhibitors of Inflammasome Signaling: IL-1-beta AlphaLISA Primary Screen | AID 743279, 2014 | THP-1 LPS/ATP IL-1B secretion, AlphaLISA, 16 h; stronger effect = lower value | 4.7% of 360,000 active | activity change, % at 57.5 µM; in the data active = activity change below about -50%; inconclusive = mostly about -30% to -49%
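Secreted IL-1B measured by AlphaLISA bead assay after 16 h compound exposure of THP-1 cells; compounds (final up to 57.5 uM) added 1 h before LPS (250 ng/mL) and ATP (1.25 mM) stimulation; lower signal means less secretion.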
* = called active by the depositor; i = inactive; ? = inconclusive; . = not tested or not shown; [ ] = remark or other dose. Hits are enriched below; roughly 18% of the tested compounds scored in any of these assays. Unless noted, calls follow the shape of the dose curve; as a rule, active = well fitted curve in the direction sought with a large enough effect; inconclusive = small, poorly fitted or top-dose-only effect, or another doubt; inactive = no such curve, though single readings can be large; an effect the other way counts as inactive or inconclusive. % is scaled to controls: 0 for no effect and ±100 for the full control effect.

SMILES	Six1-Eya2 blk	TDP1 cell CPT	CtBP-E1A blk	TDP1 cell noCPT	TDP1 inh	IL-1B inflam inh
CCCS(=O)(=O)N1CC(=O)N(c2ccccc2C)C(C)(C(=O)NC2CCCC2)C1 (stereo not drawn)	.	4%	.	-12%	-5%	.
CCOC(=O)c1c(CC(C)C)csc1NC(=O)COC(=O)c1cc(OC)c(OC)cc1[N+](=O)[O-]	22	12µM*	.	5.8µM*	3%	18
O=C(NCCC1CCCCN1S(=O)(=O)c1ccc(F)cc1)C(=O)NC1CCCC1 (stereo not drawn)	-1	?	3	?	-7%	-6
CCOC(=O)c1c(NC(=O)C2COc3ccccc3O2)sc2c1CC(C)(C)NC2(C)C (stereo not drawn)	-13	13µM*	0	12µM*	-1%	?
COc1cc(/C=N/NC(=O)c2cc(-c3ccc4c(c3)OCO4)n[nH]2)ccc1O	-19	?	-26	?	3%	-154*
COc1cc(CN(C2CC2)S(=O)(=O)c2ccccc2Br)cc(OC)c1	14	?	-17	13µM*	-4%[56.1 µM]	4
CCOC(=O)c1c(NC(C)=O)sc2c(OCCN(CC)CC)c(Br)ccc12	-3	?	2	?	-1%	-3
COc1ccc2c(C)c(CC(=O)NCCc3ccccc3)c(=O)oc2c1OC	.	0%	.	-14%	-5%	.
CCOC(=O)Nc1cc(=O)c2ccccc2o1	0	8.2µM*	3	13µM*	1%	23
CCOC(=O)c1c(C)oc2ncnc(N3CCN(c4ccccc4F)CC3)c12	.	18µM*	.	13µM*	-3%	.
CCC(C)c1nc2c(c(N3CCC3=O)c1-c1ccccc1)CCCC2 (stereo not drawn)	-3	18µM*	4	?	.	6
Cc1cnc(SCC2CCCO2)nc1C1CCCN(C(=O)C2=NNC(=O)CC2)C1 (stereo not drawn)	.	-2%	.	-4%	.	.
CC(C)C(=O)Nc1ccc(N2CCOCC2)c(S(=O)(=O)Nc2ccccc2Cl)c1	23	?	-19	13µM*	-8%	-14
CCOc1ccc(CNC(=O)Cn2c(=O)c3cccn3c3ccc(F)cc32)cc1	.	-3%	.	-12%	-6%	.
O=C(CSc1nnc(-c2cccs2)n1-c1cccc(Cl)c1)c1cccc2c1OCCO2	3	?	9	16µM*	-4%	-1
COc1cccc(CNC(=O)c2cnc(N3CCCCC3)c3ccccc23)c1	.	15µM*	.	?	3%	.
O=[N+]([O-])c1cccc(-c2ccc(/C=N/Nc3nc(N4CCCCC4)nc(N4CCCCC4)n3)o2)c1	?	?	-23	?	9%	-14
CC(C)c1ccc(OCC(=O)NC2CCCC2)cc1	5	2%	7	16%	1%	3
CN(C)c1cccc(C(=O)Nc2nc3ccccc3[nH]2)c1	?	?	-20	12µM*	5%	?
Cc1c(C(=O)NCc2ccc(F)cc2)sc(=O)n1Cc1ccc(Cl)c(Cl)c1	-17	?	-9	?	.	-86*
c1ccc(Cn2c(NCc3ccccn3)nc3ccccc32)cc1	0	-29%	-8	-3%	0%	-27
CCCc1ccc(C(O)c2ncc(-c3ccccc3C)[nH]2)cc1 (stereo not drawn)	-14	?	-8	?	.	-7
COc1ccccc1/C=C/c1nc2ccccc2[nH]1	.	?	.	14µM*	.	.
CC(O)(c1cccc(F)c1)c1nc(-c2ccc3ccccc3c2)cs1 (stereo not drawn)	4	13µM*	-1	23µM*	.	0
Cc1ccc(S(=O)(=O)NC(C)(C)CSc2nncn2N)cc1	0	-6%	-5	-11%	5%	5
SMILES	Six1-Eya2 blk	TDP1 cell CPT	CtBP-E1A blk	TDP1 cell noCPT	TDP1 inh	IL-1B inflam inh
O=[N+]([O-])c1cc(N=Nc2ccc3ccccc3c2)ccc1O	-1	18µM*	.	?	.	2
CN(C)c1ccc(CNC(=O)C2Cc3c(-c4cccc(C(N)=O)c4)ccnc3O2)cc1 (stereo not drawn)	-21	?	?	23µM*	.	-13
Nc1ncc(Br)cc1S(=O)(=O)NCCC(=O)Nc1cccc(Cl)c1	2	-20%	8	-13%	-2%	-61*
COc1ccc(NC(=O)CN2C(=O)COc3ccc(S(=O)(=O)NC4CCCC4)cc32)cc1OC	.	-8%	.	-10%	6%	.
O=C(NC1CCCCC1)C1CCCN(c2nnnn2-c2ccccc2)C1 (stereo not drawn)	5	-13%	7	-12%	6%	-17
COc1cc(/C=N/NC(=O)c2sc(N)c(C#N)c2C)ccc1O	-71*	?	-83*	15µM*	0%	-90*
CCN(CC)CCN(Cc1cc2cc3c(cc2[nH]c1=O)OCO3)C(=S)NCc1ccco1	-12	?	-5	?	-8%	-63*
CCOc1cc(C(=O)OCc2cc(=O)n3nc(CC)sc3n2)cc(OCC)c1OCC	.	18µM*	.	?	1%	.
COc1cccc(CN2CCN(c3nc4nonc4nc3NC3CC3)CC2)c1	-5	2%	-13	?	2%	-3
COc1ccccc1Cn1c(C(C)C)nc2ccccc21	-5	?	.	?	2%	2
CCCn1c(N)c(C(=O)COC(=O)c2cccc(S(=O)(=O)N3CCOCC3)c2)c(=O)[nH]c1=O	0	1%	.	3%	0%	7
O=C(O)c1cccc([N+](=O)[O-])c1C(=O)Nc1cccc2ccccc12	-17	-15%	6	-1%	.	19
CNC(=O)CSc1nnc(-c2ccco2)n1-c1ccccc1OC	-2	-2%	-2	0%	-14%	-6
Cc1ccc(CCNc2ncnc(Cl)c2N)cc1	-4	0.46µM*	1	0.52µM*	.	-22
O=C(CC1N=C2c3ccccc3N=C(SCc3ccc(F)cc3)N2C1=O)NC1CCCCC1 (stereo not drawn)	.	?	.	16µM*	5%	.
O=C1N[C@@H](Cc2ccccc2)COC(=O)[C@H](Cc2ccc(F)cc2)C/C=C\C[C@@H]1CC(=O)N(CCO)Cc1ccccc1	-5	?	-2	?	0%	?
COc1ccc2oc(C(=O)NCC(c3ccco3)N(C)C)c(C)c2c1 (stereo not drawn)	-9	-2%	-2	-8%	3%[0.505 µM]	-7
